# Several values for one entry are separate records, joined by “and”; a condition that tells them apart may be missing. Equal values may be shown once. Compounds without any hit were thinned out: in the full panel of roughly 79,000, 15% have a hit. Unmarked numbers belong to inactive results. Activity calls are given as the source filed them. Rule as the data show it: active = growth inhibition above about 70%; inactive = the rest.
# What was measured:
# [1] = NCI Yeast Anticancer Drug Screen. Data for the rad50 strain (AID 155);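 also: 0% = growth of vehicle-only cultures of the same strain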; conditions: S. cerevisiae rad50 strain growth inhibition, active compounds read high; at 50.0 µM unless noted
# Summary of the method: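 Cells are treated with compound, grown, and their growth is then scored against vehicle-only cultures of the same repair-deficient yeast strain.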
# [2] = NCI Yeast Anticancer Drug Screen. Data for the mec2-1 strain (AID 157); conditions: S. cerevisiae mec2-1 strain, active compounds read high; at 50.0 µM unless noted
# Summary of the method: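 Test agents were screened against the mec2-1 yeast strain, with defined DNA repair or cell cycle alteration. Growth was scored as inhibition against vehicle-only controls.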
# [3] = NCI Yeast Anticancer Drug Screen. Data for the sgs1 mgt1 strain (AID 161);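 also: 0% = growth of cultures given vehicle only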; conditions: S. cerevisiae sgs1 mgt1 strain, active compounds read high; at 50.0 µM unless noted
# Summary of the method: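 Genetically altered yeast, compound exposure, growth inhibition relative to vehicle.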
# [4] = NCI Yeast Anticancer Drug Screen. Data for the cln2 rad14 strain (AID 165);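 also: 0% = growth equal to vehicle treated cultures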; conditions: S. cerevisiae cln2 rad14 strain, active compounds read high; at 50.0 µM unless noted
# Summary of the method: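 Growth of compound-exposed yeast (cln2 rad14 genotype) measured and expressed as inhibition relative to vehicle.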
# [5] = NCI Yeast Anticancer Drug Screen. Data for the bub3 strain (AID 167); conditions: S. cerevisiae bub3 mutant strain, active compounds read high; at 50.0 µM unless noted
# Summary of the method: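 Part of a panel of yeast mutants defective in DNA damage repair or cell cycle regulation. Each strain is grown with compound, and inhibition is calculated relative to solvent-treated cultures.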
# [6] = NCI Yeast Anticancer Drug Screen. Data for the mlh1 rad18 strain (AID 175); conditions: S. cerevisiae mlh1 rad18 strain growth inhibition, active compounds read high; at 50.0 µM unless noted
# Summary of the method: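 In this whole-cell yeast screen, a strain with altered DNA damage repair is challenged with compound, and its growth is measured against matched vehicle-treated controls.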
Compound,growth inhibition [1],growth inhibition [2],growth inhibition [3],growth inhibition [4],growth inhibition [5],growth inhibition [6]
CC(C)(C)CC(=O)NC1CCCCC1,-6.55%,-5.8%,12.2%,-23.1%,3.4%,13.7%
COCS(=O)(=O)c1ccccc1,2.55%,-6.1%,11.8%,14.3%,6.55%,0.15%
CS(=O)(=O)OCC(Br)C(Br)COS(C)(=O)=O (stereo not given),2.8%,5.2%,7.7%,26.4%,-5.3%,10.2%
O=C(CC1(O)C(=O)Nc2ccc(Br)cc21)c1ccc2c(c1)OCO2 (stereo not given),2.7%,5.35%,11.4%,-6.5%,36.5%,-1.15%
CCCC1([N+]2(C)CCCC2)CS(=O)C1CC (stereo not given),-3.8%,8.45%,-3%,-4.8%,5.8%,-13.3%
[CH3][Sn]([CH3])([S]P(=S)(c1ccccc1)c1ccccc1)[S]P(=S)(c1ccccc1)c1ccccc1,25.1%,31.7%,18.7%,-15.8%,19.1%,43.9%
Cc1ccc([N+](=O)[O-])cc1NC(=O)Oc1ccc(Cl)cc1Cl,-5%,8.55%,-10.9%,1%,2.5%,-13.3%
N#Cc1nc(C2CC2)oc1N,-18.7%,-2.65%,-22.9%,0.35%,-25.2%,1.65%
O=C1C=C(Nc2ccccc2)C(=O)C=C1Nc1ccccc1,-2.3%,1.65%,10%,-42.2%,4.15%,-6%
CCOc1ccc(N2C(=O)/C(=C/c3ccc(N(CCC#N)CCC#N)cc3)N=C2c2cc([N+](=O)[O-])ccc2Cl)cc1,5.85%,-1.15%,-9.8%,17.8%,9.3%,-6.6%
O=S=Nc1c(Cl)cc(Cl)cc1Cl,1.1%,-20.1%,1.55%,-18.6%,11.7%,-0.6%
Cn1c(=S)[nH]c2c(Cl)cc(Cl)cc2c1=O,-40.4%,-30.6%,-7.1%,-13.9%,-27.7%,-51.9%
CCCCCCCSCC(=O)OCC,-12.6%,-19.8%,-22.5%,7.2%,-6.5%,-5.75%
c1ccc(-c2nc3ccccc3s2)cc1,25.2% and 18.6%,-22.4% and -0.5%,24.1% and -17.9%,23.8% and -20.2%,8.55% and -4.35%,40.4% and 2.6%
CCOc1cccc(OCC)c1,23.1%,27.1%,-7.4%,-2.05%,1.4%,13.9%
CC(=O)O[C@H]1[C@@H](OC(C)=O)C(C)(C)/C=C/[C@H](C)C(=O)[C@@]2(OC(C)=O)C[C@@](C)(OC(C)=O)[C@H](OC(C)=O)[C@@H]2[C@H]2OC(=O)CC[C@@]2(OC(=O)c2ccccc2)[C@@H]1OCC(C)C,3.85%,-2.15%,-15.8%,36%,-22.3%,-0.15%
O=S(=O)(Cl)c1ccc(Cl)cc1,-4.6%,13.1%,6.8%,1.5%,-16.6%,-7.25%
CCc1ccc(NS(=O)(=O)c2ccc(OC)cc2)cc1,37.9%,63.5%,80.2% (active),25.9%,43.4%,75.7% (active)
CC(=O)N1CCC(/C(C)=N/O)CC1,4.9%,-10.1%,-12.6%,-33.8%,-13.8%,0.45%
CCCC(=O)n1ccc2ccccc21,-14.8%,-37.6%,7.45%,13.4%,-12.9%,1.6%

Compound,growth inhibition [1],growth inhibition [2],growth inhibition [3],growth inhibition [4],growth inhibition [5],growth inhibition [6]
C/C(=N\NC(=S)Nc1ccccc1)[C@H]1C2CCC(C2)C1C/C=C\CCCC(=O)O (stereo not given in full),26.1%,17.3%,25.9%,48.1%,37.5%,13.4%
Cc1ccc(S(=O)(=O)C2OC(CO)C(O)C(O)C2O)cc1 (stereo not given),-11.5%,-16.6%,-5.55%,-21.1%,14.9%,-6.25%
CCCC1N[C@H](C(=O)O)CS1 (stereo not given in full),15.7%,7.1%,-1.85%,7.2%,10.1%,-3.85%
C(=C/c1ccccc1)/c1ccccc1,-6.45%,-16.1%,-25.6%,8.85%,-2.65%,-2.15%
Cc1ccc(S(=O)(=O)NC(=O)NC(C)C(=O)O)cc1 (stereo not given),-1.15%,-5.65%,-13.2%,0.2%,2.5%,-7.65%
C[N+](C)(C)CCc1ccc(Cl)cc1,10.2%,7.45%,9.7%,-3.7%,-0.05%,21.8%
CCc1ccc2c(c1)CCCC2(C)C,-2.5%,-10.2%,2.25%,-8.3%,0.3%,-0.05%
CC(O)COC(C)C (stereo not given),8.55%,-5.7%,17.7%,2.85%,-1.85%,19.8%
Cc1ccc(Nc2ccc(C)cc2[N+](=O)[O-])cc1,18.3%,-2.25%,32.9%,15.1%,31.6%,17.6%
Cc1ccccc1C(c1ccccc1Cl)[N+](C)(C)C (stereo not given),35%,14.7%,27.1%,19.2%,-3.95%,43.1%
Cc1ccc2c(ccc3nc(N)nc(N)c32)c1,-0.4%,11.5%,-5.55%,-42.9%,-47.3%,-2.65%
COc1ccc(-c2sc(/N=C/c3ccc(N(C)CCC#N)cc3)c(C#N)c2C)cc1OC,4%,-1.05%,28.1%,16.4%,18.3%,15.3%
O=[N+]([O-])c1cc(C(Nc2nncs2)Nc2nncs2)ccc1Cl,12.6%,8.25%,43.9%,11%,2.5%,46.6%
COc1ccc(/C=N/NC(=O)c2ccccc2)c(OC)c1,17.1%,0%,6.65%,17.7%,28.2%,9.3%
CC(=O)Cc1cc(-c2cc(CC(C)=O)nc(N)n2)nc(N)n1,1.85%,13.3%,12.7%,15.2%,1%,20.4%
CC(Oc1ccc(OCC2CCCCC2)cc1)C(=O)N(CCO)CCO (stereo not given),21.2%,-19.9%,25.6%,11.9%,-43.4%,6.65%
CCC12C=CCN3CC[C@@]4(c5cc([C@@]6(C(=O)OC)C[C@@H]7CN(CCc8c6[nH]c6ccccc86)C[C@](O)(CC)C7)c(OC)cc5N(C)[C@H]4[C@@](O)(C(=O)NCCCCCCCCCCCC(=O)O)[C@@H]1O)C32 (stereo not given in full),19%,19.8%,21.6%,5%,25.3%,-17.6%
C=CCS(=O)(=O)CC=C,23.9%,-12.5%,-7.3%,3%,-15.6%,17.9%
Nc1nc(N)c2[nH]cnc2n1,0.6% and 18.9%,-1.5% and -3.95%,3.65% and -1.85%,10.7% and -30.4%,0.6% and -16.6%,-43.9% and 1.2%
CCCCC(NC(=O)C(C)NC(=O)OCc1ccccc1)C(=O)O (stereo not given),2%,6.3%,3.4%,4.75%,12.8%,-9.6%

# From PubChem BioAssay (NCI)
